TRHR enhancer-1 = allosteric enhancers of human TRH receptor. P34981. TRHR cells, fluo-8 calcium fluorescence, EC20 TRH enhancement. enhancement, % at 2 µM. 360,000 tested, 0.66% active. AID 493056; in the data active = enhancement above about 30%; also: 0% is about no effect
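TRHR-expressing cells loaded with fluo-8 calcium dye were read kinetically (ex 480/em 530) during compound addition, then stimulated with an EC20 of TRH (10 nM final). Enhancement of the Gq-mediated intracellular calcium response was scored.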
TRPML1 inh = inhibitors of human TRPML1 channel | TRPML1-inducible cells, Ca2+ dye fluorescence, FDSS; hits give low values; inhibition of EC80 agonist-evoked calcium signal | activity change, negative = inhibition, % (concentration not given with the values) | 390,000 tested, 0.02% active; in the data active = activity change below about -50%; inconclusive = between about -30% and that limit;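 also: stimulus is agonist 54-4 at its EC80 concentration; % is scaled to controls: 0 for no effect and ±100 for the full control effect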
Target sequence (Q9GZU1 whole entry, looked up): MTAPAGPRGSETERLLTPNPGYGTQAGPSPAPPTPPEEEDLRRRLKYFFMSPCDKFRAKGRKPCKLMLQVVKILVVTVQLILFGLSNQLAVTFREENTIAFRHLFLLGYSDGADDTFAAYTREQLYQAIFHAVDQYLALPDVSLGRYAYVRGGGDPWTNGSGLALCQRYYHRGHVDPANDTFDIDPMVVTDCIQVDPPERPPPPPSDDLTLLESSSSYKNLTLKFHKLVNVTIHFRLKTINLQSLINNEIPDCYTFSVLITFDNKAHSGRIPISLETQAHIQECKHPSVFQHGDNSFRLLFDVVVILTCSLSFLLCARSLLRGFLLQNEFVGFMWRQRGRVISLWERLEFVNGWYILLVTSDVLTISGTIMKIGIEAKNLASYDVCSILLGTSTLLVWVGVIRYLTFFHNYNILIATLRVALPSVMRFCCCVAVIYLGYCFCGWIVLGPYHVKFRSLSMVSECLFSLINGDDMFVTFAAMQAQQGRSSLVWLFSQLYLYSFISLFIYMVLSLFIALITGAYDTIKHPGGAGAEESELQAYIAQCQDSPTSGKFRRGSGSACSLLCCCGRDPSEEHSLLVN
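Calcium fluorescence in TRPML1-DL cells induced overnight with Tet: a 110 s read after compound pin addition, then a 110 s antagonist read after challenge with 54-4 at 4 uM final (EC80).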
TRPML1 agonist = agonists of human TRPML1 channel; 410,000 tested, 0.12% active; Q9GZU1; activation, % (no concentration beside the values); TRPML1-expressing cells, Ca2+ dye fluorescence, FDSS; in the data active = activation above about 50%; inconclusive = mostly about 30% to 49%; also: 0% is about no effect
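In this qHTS format, compounds were pin-transferred onto Ca8-dye-loaded TRPML1-DL cells induced with Tet overnight, and intracellular Ca2+ fluorescence was recorded kinetically for 110 s after a 10 s baseline. A subsequent 4uM final 54-4 (EC80) addition followed by a second 110 s read served as the antagonist phase.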
TRHR agonist-1 = activates the human TRH receptor | P34981 | activation, % at 2 µM | 360,000 tested, 0.18% active | TRHR cells, calcium flux fluo-8, FDSS agonist mode; in the data active = activation above about 30%; also: 0% is about no effect
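In this calcium-flux screen, cells bearing human TRHR are dye-loaded with fluo-8, baselined for 10 cycles, then exposed to library compounds; positive kinetic calcium responses during the agonist phase mark hits, with TRH as control.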
TRHR enhancer-2 = confirmation of human TRH receptor allosteric enhancers. shares compounds with TRHR enhancer-1. TRH receptor cell assay, enhancer confirmation qHTS. activity change, negative = inhibition, % at 46.1 µM. 970 tested, under 10 active. AID 493076;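 also: compound effect scored on response to added TRH at EC20 of 10 nM; 0% is about no effect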
TRHR agonist-2 = human TRH receptor agonism confirmation; shares compounds with TRHR enhancer-1; TRHR-expressing cells, agonist activation read-out; Potency, µM (highest dose often 46.1 µM), for inactives: at the highest dose activation, most hits filed as activators; 970 tested, 8% active; also: potency is read from the fitted curve at half-maximal effect; 0% is about no effect; nearly all actives have a fitted effect of over 75% in size
* hit, by the source's call; ? = inconclusive; · = no result given. An excerpt weighted towards active compounds, which were near 0.81% of everything screened. Unless noted, calls follow the shape of the dose curve; as a rule, active = well fitted curve in the direction sought with a large enough effect; inconclusive = small, poorly fitted or top-dose-only effect, or another doubt; inactive = no such curve, though single readings can be large; an effect the other way counts as inactive or inconclusive.

SMILES | TRHR enhancer-1 | TRPML1 inh | TRPML1 agonist | TRHR agonist-1 | TRHR enhancer-2 | TRHR agonist-2
Cc1ccc(C=C(C#N)C(=O)c2ccccc2)cc1 | · | · | 0 | · | · | ·
CCN1/C(=C/C(=O)c2ccco2)Sc2ccccc21 | -11 | 0 | -1 | 0 | · | ·
O=C(N1CCc2cc([S+](=O)([O-])N3CCN([S+](=O)([O-])c4c(F)cccc4F)CC3)ccc2C1)C(F)(F)F | 1 | · | · | 1 | · | ·
CCN(CC)CCN(C(=O)c1ccc2c(c1)CCCC2)c1nc2c(C)cccc2s1 | 1 | -6 | -1 | 38* | -8 | 0%
COc1cccc(/C=C2\SC(=S)N(C(C)C(=O)NC3C=CS(=O)(=O)C3)C2=O)c1 (stereo not given) | 50* | -2 | 1 | 0 | 5 | 2%
CCOC(=O)/C(N=Nc1c(C)n(C)n(-c2ccccc2)c1=O)=C(/O)c1ccccc1 | -3 | 29 | 0 | 0 | · | ·
C=C1C=C(C(F)F)n2ncc(C(=O)NC(C)CC)c2N1 (stereo not given) | · | · | -1 | · | · | ·
CCN(CC)c1ccc(/C=c2\sc3nc4ccccc4n3c2=O)c(O)c1 | -2 | -3 | 11 | 26 | 2 | 21µM*
CCOC(=O)c1cc(-c2ccccc2)n(CC(=O)NC(C)(C)C)c1C | 57* | 6 | 1 | -2 | -11 | 0%
O=C(Nc1cccc2ncccc12)c1ccco1 | 51* | ? | 0 | 0 | -6 | 1%
COc1ccc2nc(N=Nc3ccc(N(C)C)cc3)sc2c1 | 86* | -19 | 0 | -1 | 3 | -1%
C(=C1C=c2ccccc2=C1)c1ccc(N=Nc2ccc(C=C3C=c4ccccc4=C3)cc2)cc1 | · | · | 0 | · | · | ·
CC(C)(C)c1ccc(-c2csc(NNC3=NCCCCC3)n2)cc1 | 55* | 1 | 0 | 0 | 7 | 6%
CCc1ccccc1NC(=O)CN(C)C(=O)Cn1ncc(Cl)c(Cl)c1=O | 49* | 23 | 0 | 0 | -2 | 1%
CCOC(=O)c1ccc(CNc2ncnc3nc[nH]c23)cc1 | · | · | 0 | · | · | ·
O=C(CN1CCCC1)N1c2ccccc2Sc2ccc(Cl)cc21 | 47* | 12 | 0 | 2 | -5 | 2%
CC(C)(C)c1ccc(C(=O)NCCCn2ccnc2)cc1 | 0 | -12 | -1 | 1 | · | ·
O=C(O)CCCC(=O)N1N=C(c2ccccc2)CC1c1ccc2nccnc2c1 (stereo not given) | 46* | -29 | 0 | 0 | 1 | 0%
O=c1/c(=C/c2ccc(O)c([N+](=O)[O-])c2)sc2nc3ccccc3n12 | 0 | -10 | 0 | 0 | · | ·
CCP(=O)(c1cccc([N+](=O)[O-])c1)c1cccc([N+](=O)[O-])c1 | 3 | 5 | -1 | 0 | · | ·
CC1=Nc2ccccc2/C1=C/c1ccc(N(C)C)cc1 | · | · | 0 | · | · | ·
Cc1ccc(C)c(Nc2nc3c(S(=O)(=O)c4ccc(C(C)C)cc4)nnn3c3ccsc23)c1 | 4 | 8 | 2 | 1 | · | ·
O=C(O)C1CC=CCC1C(=O)NCCCN1CCCC1=O (stereo not given) | 45* | 12 | 0 | 0 | 1 | -1%
CCOC(=O)c1c(C)[nH]c(C(=O)COC(=O)C(C)N2C(=O)C3CCCCC3C2=O)c1C (stereo not given) | -7 | 20 | 1 | -1 | · | ·
Cc1ccc(C)c(NC(=O)C[n+]2ccccc2)c1 | 65* | 0 | 0 | 0 | 4 | -1%
SMILES | TRHR enhancer-1 | TRPML1 inh | TRPML1 agonist | TRHR agonist-1 | TRHR enhancer-2 | TRHR agonist-2
COc1cc(/C=C2\SC(=S)N(NC(=O)c3ccc(O)c(OC)c3)C2=O)ccc1O | 3 | -9 | 14 | 45* | 5 | ?
N#C/C(=C/c1ccc(F)cc1)c1nc(CCN2C(=O)c3ccccc3C2=O)cs1 | 7 | -2 | 0 | 28 | -1 | 3%
CCn1c(CC(=O)Nc2ccccc2)n[nH]c1=S | 52* | -2 | 0 | 0 | 0 | -1%
CCn1c(SCC(=O)NCc2ccco2)nnc1-c1cccc(N(C)C)c1 | · | · | -1 | · | · | ·
O=C(Cc1cccs1)N=Nc1c(O)[nH]c2ccccc12 | 43* | -10 | 0 | -2 | -4 | 4%
O=[S+]([O-])(c1cc2ccccc2o1)N1CCN([S+](=O)([O-])c2c(F)cccc2F)CC1 | -2 | · | · | 1 | · | ·
Cc1c2cc(O)c(=O)cc-2oc2cc(O)c(O)cc12 | 6 | 95 | 24 | 3 | · | ·
